{
  "source": "the supplement of paper PMC12067093",
  "about": "“Discovery and optimisation of a covalent ligand for TRIM25 and its application to targeted protein ubiquitination” (Chemical Science, 2025)",
  "note": "Of roughly 21,000 targets only a part is listed; those with the largest changes were picked by preference.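 Further: competitive profiling in live THP-1 cells: cysteine peptides tagged with an iodoacetamide desthiobiotin (IA-DTB) probe, intensity after compound treatment relative to DMSO-treated cells.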",
  "data": [
    {"compound": "Cc1cc(ccc1-c1ccccc1)C(=O)N1CCCN(CC1)C(=O)CCl [compound 10]", "assay": "probe-labelled cysteine peptide fold change vs DMSO (competition) (log2 fold change); higher = less target engagement (more negative = stronger competition)", "conditions": "10 µM; THP-1; incubation time: 4 h", "values": [
      {"target": "AKR1B1_P15121_304_VCALLSCTSHK (UniProt P15121)", "probe-labelled cysteine peptide fold change": -0.547},
      {"target": "AKAP8_O43823_395_IQFACSVCK (UniProt O43823)", "probe-labelled cysteine peptide fold change": 0.0747},
      {"target": "ATM_Q13315_2770_SGVLEWCTGTVPIGEFLVNNEDGAHKR (UniProt Q13315)", "probe-labelled cysteine peptide fold change": 0.0886},
      {"target": "ARRB2_P32121_126_KLGQHAHPFFFTIPQNLPCSVTLQPGPEDTGK (UniProt P32121)", "sequence (P32121 whole entry, looked up)": "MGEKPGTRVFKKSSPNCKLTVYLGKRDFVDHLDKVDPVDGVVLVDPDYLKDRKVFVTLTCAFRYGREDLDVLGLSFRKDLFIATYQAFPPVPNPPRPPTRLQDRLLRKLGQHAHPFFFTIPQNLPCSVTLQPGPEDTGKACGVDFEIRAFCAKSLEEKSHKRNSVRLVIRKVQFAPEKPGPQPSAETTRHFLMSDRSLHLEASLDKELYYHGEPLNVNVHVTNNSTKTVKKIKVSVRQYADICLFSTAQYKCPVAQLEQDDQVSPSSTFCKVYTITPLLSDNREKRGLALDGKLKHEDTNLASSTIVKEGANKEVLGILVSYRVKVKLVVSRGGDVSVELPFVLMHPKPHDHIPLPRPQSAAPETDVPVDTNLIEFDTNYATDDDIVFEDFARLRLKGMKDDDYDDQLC", "probe-labelled cysteine peptide fold change": -0.12},
      {"target": "ARHGEF7_Q14155_490_TLGNVTYMSQVLIQCAGSEEK (UniProt Q14155)", "sequence (Q14155 whole entry, looked up)": "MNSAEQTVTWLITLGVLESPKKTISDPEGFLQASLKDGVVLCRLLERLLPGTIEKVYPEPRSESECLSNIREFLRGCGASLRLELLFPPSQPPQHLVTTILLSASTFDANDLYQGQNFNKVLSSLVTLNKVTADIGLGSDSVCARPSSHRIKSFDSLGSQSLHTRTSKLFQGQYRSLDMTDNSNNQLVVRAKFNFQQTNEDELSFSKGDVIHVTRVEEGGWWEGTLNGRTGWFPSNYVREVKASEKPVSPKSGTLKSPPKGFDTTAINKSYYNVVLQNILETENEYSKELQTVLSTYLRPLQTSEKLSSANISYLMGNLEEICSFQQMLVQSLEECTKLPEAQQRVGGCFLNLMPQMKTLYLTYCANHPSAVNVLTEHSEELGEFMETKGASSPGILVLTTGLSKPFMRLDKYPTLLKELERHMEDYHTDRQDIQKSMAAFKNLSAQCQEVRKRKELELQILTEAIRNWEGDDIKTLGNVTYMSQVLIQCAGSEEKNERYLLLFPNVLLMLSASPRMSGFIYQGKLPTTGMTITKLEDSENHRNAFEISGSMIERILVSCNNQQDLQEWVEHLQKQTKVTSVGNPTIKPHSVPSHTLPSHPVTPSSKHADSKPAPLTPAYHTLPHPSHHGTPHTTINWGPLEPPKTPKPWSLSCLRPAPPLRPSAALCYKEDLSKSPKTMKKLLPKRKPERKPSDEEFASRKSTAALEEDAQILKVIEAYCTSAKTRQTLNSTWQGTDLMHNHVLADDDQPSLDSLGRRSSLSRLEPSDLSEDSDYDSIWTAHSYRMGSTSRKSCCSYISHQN", "probe-labelled cysteine peptide fold change": -0.204},
      {"target": "ANKMY2_Q8IV38_390_LDVNSNCVNEEQPEAEVGISQK (UniProt Q8IV38)", "sequence (Q8IV38 whole entry, looked up)": "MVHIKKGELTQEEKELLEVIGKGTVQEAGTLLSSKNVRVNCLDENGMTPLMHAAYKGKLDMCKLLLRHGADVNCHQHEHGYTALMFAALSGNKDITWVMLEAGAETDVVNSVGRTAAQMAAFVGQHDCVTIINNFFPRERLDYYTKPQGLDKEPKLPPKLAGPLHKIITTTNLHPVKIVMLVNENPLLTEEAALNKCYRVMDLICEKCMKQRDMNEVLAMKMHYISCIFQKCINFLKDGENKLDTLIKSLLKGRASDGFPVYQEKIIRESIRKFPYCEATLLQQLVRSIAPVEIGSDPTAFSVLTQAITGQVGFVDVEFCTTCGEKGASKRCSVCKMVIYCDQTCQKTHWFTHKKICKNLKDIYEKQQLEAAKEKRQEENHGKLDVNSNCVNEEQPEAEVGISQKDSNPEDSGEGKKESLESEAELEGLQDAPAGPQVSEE", "probe-labelled cysteine peptide fold change": -0.281},
      {"target": "ALG13_Q9NP73_86_ADLVISHAGAGSCLETLEK (UniProt Q9NP73)", "sequence (Q9NP73 whole entry)": "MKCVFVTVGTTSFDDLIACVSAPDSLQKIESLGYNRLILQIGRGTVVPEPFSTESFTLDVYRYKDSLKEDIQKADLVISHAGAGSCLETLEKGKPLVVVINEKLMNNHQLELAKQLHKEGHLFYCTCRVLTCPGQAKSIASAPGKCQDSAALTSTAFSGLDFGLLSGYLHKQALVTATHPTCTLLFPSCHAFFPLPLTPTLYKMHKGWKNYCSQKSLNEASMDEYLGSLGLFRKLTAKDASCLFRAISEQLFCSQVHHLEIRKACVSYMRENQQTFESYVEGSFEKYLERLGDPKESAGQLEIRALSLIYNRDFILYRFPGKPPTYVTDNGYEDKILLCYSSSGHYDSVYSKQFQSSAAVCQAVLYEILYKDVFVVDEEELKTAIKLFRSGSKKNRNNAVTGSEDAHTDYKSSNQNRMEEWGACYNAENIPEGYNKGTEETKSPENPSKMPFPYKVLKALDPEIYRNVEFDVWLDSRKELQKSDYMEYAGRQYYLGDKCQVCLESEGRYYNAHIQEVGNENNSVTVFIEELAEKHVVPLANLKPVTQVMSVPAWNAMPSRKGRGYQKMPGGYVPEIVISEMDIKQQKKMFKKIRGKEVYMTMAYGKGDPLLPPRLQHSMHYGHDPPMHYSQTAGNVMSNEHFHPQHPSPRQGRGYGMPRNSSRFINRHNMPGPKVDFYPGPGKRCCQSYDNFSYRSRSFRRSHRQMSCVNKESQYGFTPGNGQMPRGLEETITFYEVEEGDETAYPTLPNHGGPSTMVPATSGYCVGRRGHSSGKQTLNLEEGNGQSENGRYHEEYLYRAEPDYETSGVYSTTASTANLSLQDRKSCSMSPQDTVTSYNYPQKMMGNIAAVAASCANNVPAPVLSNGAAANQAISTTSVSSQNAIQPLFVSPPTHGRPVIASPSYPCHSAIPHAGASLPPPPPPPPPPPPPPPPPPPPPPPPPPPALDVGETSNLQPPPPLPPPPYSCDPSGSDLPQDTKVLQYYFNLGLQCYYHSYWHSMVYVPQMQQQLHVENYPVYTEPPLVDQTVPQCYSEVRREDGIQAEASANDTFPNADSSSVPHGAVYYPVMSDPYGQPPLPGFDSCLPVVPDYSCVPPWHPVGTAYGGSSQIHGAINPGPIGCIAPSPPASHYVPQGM", "probe-labelled cysteine peptide fold change": -0.211},
      {"target": "ANKRD17_O75179_564_AGADIELGCSTPLMEAAQEGHLELVK (UniProt O75179)", "probe-labelled cysteine peptide fold change": 0.0101},
      {"target": "ARHGEF6_Q15052_319_VGGCLLSLMPHFK (UniProt Q15052)", "probe-labelled cysteine peptide fold change": -0.297},
      {"target": "ATP2A1_O14983_349_SLPSVETLGCTSVICSDK (UniProt O14983)", "probe-labelled cysteine peptide fold change": -0.0681},
      {"target": "ATN1_P54259_851_APVECPSLGPVPHRPPFEPGSAVATVPPYLGPDTPALR (UniProt P54259)", "sequence (P54259 whole entry)": "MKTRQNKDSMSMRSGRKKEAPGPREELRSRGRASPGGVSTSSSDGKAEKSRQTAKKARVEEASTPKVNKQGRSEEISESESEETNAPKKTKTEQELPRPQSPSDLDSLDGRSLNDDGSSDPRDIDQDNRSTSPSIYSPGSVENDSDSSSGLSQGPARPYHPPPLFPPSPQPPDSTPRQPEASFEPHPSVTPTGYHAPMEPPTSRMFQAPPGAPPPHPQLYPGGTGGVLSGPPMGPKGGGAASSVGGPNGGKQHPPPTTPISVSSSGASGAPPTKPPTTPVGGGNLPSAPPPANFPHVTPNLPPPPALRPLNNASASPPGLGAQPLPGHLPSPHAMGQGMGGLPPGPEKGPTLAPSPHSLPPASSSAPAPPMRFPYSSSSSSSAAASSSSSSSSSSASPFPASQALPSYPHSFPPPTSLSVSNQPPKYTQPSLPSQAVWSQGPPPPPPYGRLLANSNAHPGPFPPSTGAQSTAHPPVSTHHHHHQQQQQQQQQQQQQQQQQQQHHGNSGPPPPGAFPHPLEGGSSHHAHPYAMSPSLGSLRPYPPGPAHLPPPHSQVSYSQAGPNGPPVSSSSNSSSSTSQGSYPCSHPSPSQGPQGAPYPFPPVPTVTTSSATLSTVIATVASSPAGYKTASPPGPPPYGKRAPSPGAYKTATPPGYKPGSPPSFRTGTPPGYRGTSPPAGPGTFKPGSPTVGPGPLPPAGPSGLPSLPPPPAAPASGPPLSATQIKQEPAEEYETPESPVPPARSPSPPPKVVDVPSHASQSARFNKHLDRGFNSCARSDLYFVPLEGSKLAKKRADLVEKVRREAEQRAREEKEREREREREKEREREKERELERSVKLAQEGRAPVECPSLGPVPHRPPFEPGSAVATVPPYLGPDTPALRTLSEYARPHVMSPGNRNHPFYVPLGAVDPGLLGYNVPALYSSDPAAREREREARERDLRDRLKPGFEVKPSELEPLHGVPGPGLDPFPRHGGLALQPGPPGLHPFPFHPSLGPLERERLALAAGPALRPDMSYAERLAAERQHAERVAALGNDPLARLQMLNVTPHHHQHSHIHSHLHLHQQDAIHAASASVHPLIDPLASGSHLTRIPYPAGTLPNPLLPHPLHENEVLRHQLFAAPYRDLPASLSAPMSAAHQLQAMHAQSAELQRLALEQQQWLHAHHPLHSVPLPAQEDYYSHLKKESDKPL", "probe-labelled cysteine peptide fold change": -0.143},
      {"target": "ADAM10_O14672_530_DDSDCAR (UniProt O14672)", "probe-labelled cysteine peptide fold change": 0.552},
      {"target": "ARMC6_Q6NXE6_121_FCDQCK (UniProt Q6NXE6)", "sequence (Q6NXE6 whole entry, looked up)": "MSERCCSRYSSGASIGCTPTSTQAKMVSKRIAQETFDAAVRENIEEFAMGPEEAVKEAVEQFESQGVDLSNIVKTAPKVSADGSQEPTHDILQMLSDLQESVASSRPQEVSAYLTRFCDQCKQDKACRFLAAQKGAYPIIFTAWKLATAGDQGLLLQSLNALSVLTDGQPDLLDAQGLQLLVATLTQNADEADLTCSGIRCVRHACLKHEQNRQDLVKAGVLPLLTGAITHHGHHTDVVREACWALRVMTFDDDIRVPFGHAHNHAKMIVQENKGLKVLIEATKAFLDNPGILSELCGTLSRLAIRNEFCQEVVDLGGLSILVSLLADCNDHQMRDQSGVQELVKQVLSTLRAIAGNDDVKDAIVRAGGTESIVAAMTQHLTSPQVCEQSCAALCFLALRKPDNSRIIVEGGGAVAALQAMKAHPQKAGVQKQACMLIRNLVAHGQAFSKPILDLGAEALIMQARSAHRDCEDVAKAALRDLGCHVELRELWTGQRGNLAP", "probe-labelled cysteine peptide fold change": -0.142},
      {"target": "ATM_Q13315_1396_ATFAYISNCHK (UniProt Q13315)", "probe-labelled cysteine peptide fold change": -1.94},
      {"target": "AIP_O00170_122_HCCGVAQMR (UniProt O00170)", "sequence (O00170 whole entry, looked up)": "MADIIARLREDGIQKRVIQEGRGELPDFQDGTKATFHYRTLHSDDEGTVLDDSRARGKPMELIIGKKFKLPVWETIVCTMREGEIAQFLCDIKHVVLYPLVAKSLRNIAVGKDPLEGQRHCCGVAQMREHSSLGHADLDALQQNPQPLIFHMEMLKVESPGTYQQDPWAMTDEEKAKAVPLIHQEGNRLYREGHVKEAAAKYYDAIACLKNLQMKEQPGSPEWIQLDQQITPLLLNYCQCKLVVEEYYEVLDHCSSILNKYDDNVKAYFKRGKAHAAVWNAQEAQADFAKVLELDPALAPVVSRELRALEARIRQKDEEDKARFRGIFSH", "probe-labelled cysteine peptide fold change": -0.267}
    ]}
  ]
}
